From PubChem BioAssay

target: Mitogen-activated protein kinase 7 (Homo sapiens) (UniProt Q13164); assay: ERK5 transactivation activators in reporter cells, primary screen, cell-based, HTS (AID 1508626); conditions: HeLa Gal4-ERK5 transactivation, 18 h, at 5 µM, active compounds read high;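 further: luciferase driven by Gal4-ERK5 fusion binding five Gal4 sites before minimal TATA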
Sequence (Q13164 whole entry, looked up, the tested form may be a part): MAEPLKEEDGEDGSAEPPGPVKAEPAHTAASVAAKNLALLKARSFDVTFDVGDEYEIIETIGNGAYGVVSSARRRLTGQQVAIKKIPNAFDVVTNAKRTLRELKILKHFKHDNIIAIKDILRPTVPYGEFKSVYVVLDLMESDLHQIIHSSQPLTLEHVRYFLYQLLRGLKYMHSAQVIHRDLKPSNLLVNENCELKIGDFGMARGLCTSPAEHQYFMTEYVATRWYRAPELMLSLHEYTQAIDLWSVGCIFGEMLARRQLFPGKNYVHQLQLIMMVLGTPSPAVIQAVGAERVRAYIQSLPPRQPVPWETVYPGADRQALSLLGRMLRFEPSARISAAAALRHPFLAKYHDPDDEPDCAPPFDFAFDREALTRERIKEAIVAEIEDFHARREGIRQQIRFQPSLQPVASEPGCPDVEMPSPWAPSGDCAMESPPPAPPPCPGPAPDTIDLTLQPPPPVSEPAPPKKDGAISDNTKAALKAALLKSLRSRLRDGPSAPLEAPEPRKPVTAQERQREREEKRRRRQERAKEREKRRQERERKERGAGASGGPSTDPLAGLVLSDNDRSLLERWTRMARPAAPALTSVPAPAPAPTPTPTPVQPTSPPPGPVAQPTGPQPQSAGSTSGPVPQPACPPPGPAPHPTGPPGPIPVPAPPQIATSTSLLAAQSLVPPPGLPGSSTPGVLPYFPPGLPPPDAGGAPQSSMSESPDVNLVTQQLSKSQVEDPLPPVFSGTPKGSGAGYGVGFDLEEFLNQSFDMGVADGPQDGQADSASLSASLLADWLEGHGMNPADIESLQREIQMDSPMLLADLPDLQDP

Luciferase signal, inactive:
CC1CC(OC(=O)C(O)c2ccccc2)CC(C)(C)N1C (stereo not given) 48 AU, O=C(O)c1ccccc1OP(=O)(O)O 60 AU, Cc1ccnc(NS(=O)(=O)c2ccc(N)cc2)n1 68 AU, Cc1c(NC(C)C)c(=O)n(-c2ccccc2)n1C 56 AU, Nc1ccc(S(=O)(=O)Nc2cnc3ccccc3n2)cc1 84 AU, COc1ccc(C(=O)c2ccccc2O)c(O)c1 92 AU, CC(=O)[C@@]1(O)CC[C@H]2[C@@H]3C[C@H](C)C4=CC(=O)C=C[C@]4(C)[C@@]3(F)[C@@H](O)C[C@@]21C 76 AU, Nc1c2ccccc2nc2ccccc12 92 AU, COc1c2occc2c(OC)c2c(=O)cc(C)oc12 80 AU, O=C(O)CCCC[C@@H]1SC[C@@H]2NC(=O)N[C@@H]21 256 AU, COc1cnc(NS(=O)(=O)c2ccc(N)cc2)nc1 40 AU, Nc1ncnc2nc[nH]c12 72 AU, CCCCOC(=O)c1ccc(N)cc1 56 AU, NS(=O)(=O)c1cc2c(cc1Cl)NC(CSCc1ccccc1)=NS2(=O)=O 88 AU, Nc1nc2c(c(=O)[nH]1)N(C=O)C(CNc1ccc(C(=O)N[C@@H](CCC(=O)O)C(=O)O)cc1)CN2 (stereo not given in full) 72 AU, CCCCC(CC)CN1CN(CC(CC)CCCC)CC(C)(N)C1 (stereo not given) 88 AU, C[C@H](N)[C@H](O)c1cccc(O)c1 40 AU, NC(=O)NC1NC(=O)NC1=O (stereo not given) 72 AU, C[N+]12CCC(CC1)C(OC(=O)C(O)(c1ccccc1)c1ccccc1)C2 (stereo not given) 48 AU, O=C(O)c1ccccc1O 24 AU, CCOc1ccc(Cc2nccc3cc(OCC)c(OCC)cc23)cc1OCC 68 AU, C[C@@H]1C[C@H]2[C@@H]3C[C@H](F)C4=CC(=O)C=C[C@]4(C)[C@@]3(F)[C@@H](O)C[C@]2(C)[C@@]1(O)C(=O)CO 116 AU, Oc1c(Br)cc(Br)c2cccnc12 88 AU, Cc1c(Nc2ncccc2C(=O)O)cccc1C(F)(F)F 44 AU, CCN(CC)CCNC(=O)c1cc(Br)c(N)cc1OC 60 AU, CCCCN(CCCC)CCCOC(=O)c1ccc(N)cc1 120 AU, O=C(O)c1ccccc1C(=O)Nc1ccc(S(=O)(=O)Nc2nccs2)cc1 92 AU, CCC(Cc1c(I)cc(I)c(N)c1I)C(=O)O (stereo not given) 56 AU, Nc1ccc(S(=O)(=O)Nc2nccs2)cc1 84 AU, Nc1ccc(S(=O)(=O)NC(=O)c2ccccc2)cc1 32 AU, CN1[C@@H]2CC[C@H]1CC(OC(=O)C(O)c1ccccc1)C2 (stereo not given in full) 40 AU, CCOC(=O)c1ccc(N)cc1 112 AU, CC(NCCC(c1ccccc1)c1ccccc1)c1ccccc1 (stereo not given) 36 AU, CCN1CCCC(OC(=O)C(c2ccccc2)c2ccccc2)C1 (stereo not given) 64 AU, CCCCc1nc(Cl)c(CO)n1Cc1ccc(-c2ccccc2-c2nn[nH]n2)cc1 44 AU, CC1(C)O[C@@H]2C[C@H]3[C@@H]4C[C@H](F)C5=CC(=O)CC[C@]5(C)[C@H]4[C@@H](O)C[C@]3(C)[C@]2(C(=O)CO)O1 228 AU, COc1cc(NS(=O)(=O)c2ccc(N)cc2)ncn1 44 AU, OCC(O)CN1CCN(c2ccccc2)CC1 (stereo not given) 48 AU, Cc1c(C(N)=O)cc([N+](=O)[O-])cc1[N+](=O)[O-] 68 AU, CCN(CCCCOC(=O)c1ccc(OC)c(OC)c1)C(C)Cc1ccc(OC)cc1 (stereo not given) 52 AU
